Where “and” joins values, the source holds several entries; their conditions need not be identical. Identical values can stand only once. Screen size: about 5,500 compounds; about 2,000 (36%) were called active. Inconclusive results (about 18%) are left out. Rule as the data show it: active = normalized growth mostly below about 0.91 (no sharp cut-off); inconclusive = no clear call, values can overlap the other calls; inactive = mostly above about 0.92. This is one part of the list.
Assay: chemical genetic growth profiling, strain panel (AID 1159580);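 also: tested at 20 µM; growth read once vehicle control cultures reached saturation at 30 °C; 1 = growth at the plate median or of vehicle wells; lower values mean less growth of the strain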
Conditions: S. cerevisiae deletion strains, growth OD

Measured: normalized growth

OC[C@H]1O[C@@](CO)(O[C@@H]2O[C@H](CO)[C@@H](O)[C@H](O)[C@H]2O)[C@@H](O[C@@H]2O[C@H](CO)[C@@H](O)[C@H](O)[C@H]2O)[C@@H]1O
inactive: locus YAL013W, strain DEP1, stronger effect = lower value 1.02 | locus YAL021C, strain ccr4, stronger effect = lower value 1.01 | locus YAL026C, strain drs2, stronger effect = lower value 1.02 | locus YAL030W, strain snc1, stronger effect = lower value 1.02 | locus YBL061C, strain skt5, stronger effect = lower value 1.02 | locus YBR009C, strain hhf1, stronger effect = lower value 1.02 | locus YBR021W, strain FUR4, stronger effect = lower value 1.01 | locus YBR023C, strain chs3, stronger effect = lower value 1.02 | locus YBR171W, strain sec66, stronger effect = lower value 1.03 | locus YBR229C, strain ROT2, stronger effect = lower value 1.01 | locus YBR231C, strain swc5, stronger effect = lower value 1.02 | locus YBR279W, strain paf1, stronger effect = lower value 1.02 | locus YCL011C, strain gbp2, stronger effect = lower value 1.02 | locus YCL016C, strain dcc1, stronger effect = lower value 1.02 | locus YCL029C, strain bik1, stronger effect = lower value 1.05 | locus YCL061C, strain MRC1, stronger effect = lower value 1.01 | locus YCL069W, strain vba3, stronger effect = lower value 1.01 | locus YCR088W, strain abp1, stronger effect = lower value 1.01 | locus YDL005C, strain med2, stronger effect = lower value 1.02 | locus YDL035C, strain GPR1, stronger effect = lower value 1.04 | locus YDL040C, strain nat1, stronger effect = lower value 1.01 | locus YDL074C, strain BRE1, stronger effect = lower value 1.09 | locus YDL101C, strain DUN1, stronger effect = lower value 1.02 | locus YDL134C, strain PPH21, stronger effect = lower value 1.05 | locus YDL185W, strain tfp1, stronger effect = lower value 1.01 | locus YDL192W, strain arf1, stronger effect = lower value 1.04 | locus YDR001C, strain nth1, stronger effect = lower value 1.02 | locus YDR069C, strain doa4, stronger effect = lower value 1.04 | locus YDR101C, strain arx1, stronger effect = lower value 1.01 | locus YDR137W, strain rgp1, stronger effect = lower value 1.02 | locus YDR159W, strain sac3, stronger effect = lower value 1.02 | locus YDR162C, strain NBP2, stronger effect = lower value 1.07 | locus YDR195W, strain ref2 1.01 | locus YDR297W, strain sur2, stronger effect = lower value 1.02 | locus YDR318W, strain mcm21, stronger effect = lower value 1.06 | locus YDR334W, strain swr1, stronger effect = lower value 1.02 | locus YDR335W, strain msn5, stronger effect = lower value 1.02 | locus YDR388W, stronger effect = lower value 1.01 | locus YDR392W, strain spt3, stronger effect = lower value 0.969 | locus YDR502C, strain sam2, stronger effect = lower value 1.05 | locus YEL003W, strain gim4, stronger effect = lower value 1.03 | locus YEL037C, strain rad23, stronger effect = lower value 1.02 | locus YEL061C, strain CIN8 (second series), stronger effect = lower value 1.02 | locus YEL061C, strain CIN8, stronger effect = lower value 1.01 | locus YER015W, strain faa2, stronger effect = lower value 1.02 | locus YER016W, strain bim1, stronger effect = lower value 1.02 | locus YER110C, stronger effect = lower value 1.01 | locus YER111C, strain swi4, stronger effect = lower value 1.02 | locus YER155C, strain BEM2 (second series), stronger effect = lower value 1.03 | locus YER155C, strain BEM2, stronger effect = lower value 1.02 | locus YER167W, strain BCK2, stronger effect = lower value 1.01 | locus YFR010W, strain ubp6, stronger effect = lower value 1.02 | locus YGL078C, strain dbp3, stronger effect = lower value 1.04 | locus YGL086W, strain mad1, stronger effect = lower value 1.03 | locus YGL167C, strain pmr1, stronger effect = lower value 1.02 | locus YGL173C, strain kem1, stronger effect = lower value 1.03 | locus YGL227W, strain vid30, stronger effect = lower value 1.02 | locus YGL240W, strain doc1, stronger effect = lower value 1.02 | locus YGL248W, strain PDE1, stronger effect = lower value 1.05 | locus YGL253W, strain hxk2, stronger effect = lower value 1.02 | locus YGR078C, strain PAC10, stronger effect = lower value 1.04 | locus YGR135W, strain pre9, stronger effect = lower value 1.04 | locus YGR252W, strain gcn5, stronger effect = lower value 1.09 | locus YHR013C, strain ard1, stronger effect = lower value 1.03 | locus YHR027C, strain rpn1, stronger effect = lower value 1.02 | locus YHR030C, strain SLT2, stronger effect = lower value 1.01 | locus YHR079C, strain IRE1 (second series), stronger effect = lower value 1.01 | locus YHR079C, strain IRE1, stronger effect = lower value 1.02 | locus YHR094C, strain hxt1, stronger effect = lower value 1 | locus YHR129C, strain ARP1, stronger effect = lower value 1.02 | locus YHR142W, strain chs7, stronger effect = lower value 1.01 | locus YHR200W, strain rpn10, stronger effect = lower value 1.03 | locus YIL066C, strain RNR3, stronger effect = lower value 1.03 | locus YIL073C, strain SPO22, stronger effect = lower value 1.05 | locus YIL125W, strain kgd1, stronger effect = lower value 1.02 | locus YIR030C, strain dcg1, stronger effect = lower value 1.01 | locus YJL092W, strain hpr5, stronger effect = lower value 1.02 | locus YJL095W, strain BCK1 (second series), stronger effect = lower value 1.02 | locus YJL095W, strain BCK1, stronger effect = lower value 1.08 and 1 | locus YJL115W, strain asf1, stronger effect = lower value 1.02 | locus YJL129C, strain trk1, stronger effect = lower value 1.01 | locus YJL134W, strain LCB3, stronger effect = lower value 1.01 | locus YJL154C, strain vps35, stronger effect = lower value 1.01 | locus YJL164C, strain tpk1, stronger effect = lower value 1 | locus YJL166W, strain qcr8, stronger effect = lower value 1.02 | locus YJL168C, strain set2, stronger effect = lower value 1.02 | locus YJL187C, strain SWE1 (second series), stronger effect = lower value 1.05 | locus YJL187C, strain SWE1, stronger effect = lower value 1.02

Source: PubChem BioAssay AID1159580 (chemical genetic matrix, 2015)
